Assay results from PubChem BioAssay AID504913 (The Scripps Research Institute Molecular Screening Center, 2011).
The other results are listed elsewhere or left out. The source made the active and inactive calls. Rule as the data show it: active = activation above about 18%; inactive = the rest.

assay: OPRM1-OPRD1 heterodimerization promoters, counter-screen for HTR5A agonist project, cell-based, luminescence (AID 504913); details: U2OS counter-screen cells, complementation luminescence, 3 h; at 9.3 µM; stronger effect = higher value

Row | Compound | activation
1 | CC1(C)C2CCC1(CS(=O)(=O)NCCc1c[nH]c3ccccc13)C(=O)C2 (stereo not given) | 0.82% (inactive)
2 | CN1c2ccc(C=O)c3c(C=O)ccc(c23)N(C)C1(C)C | 107% (active)
3 | O=C(c1cccnc1)N(c1cc2sc(=O)oc2c2ccccc12)S(=O)(=O)c1ccccc1 | 4.54% (inactive)
4 | O=C(CC1Nc2ccccc2NC1=O)Nc1ccccc1 (stereo not given) | 2.23% (inactive)
5 | Cc1ccc(C(=O)N/C(=C/c2ccco2)C(=O)NCCc2c[nH]c3ccccc23)cc1C | 0.35% (inactive)
6 | CCOC(=O)c1cnc2sccn2c1=O | 1.07% (inactive)
7 | Cc1ccc(CCC(=O)Nc2ncc(Cc3cc(Cl)ccc3Cl)s2)o1 | 32.2% (active)
8 | CCN(CC(=O)Nc1cccc(S(=O)(=O)N2CCCCC2)c1)Cc1ccccc1 | 4.65% (inactive)
9 | Cc1ccccc1CN1CCN(CC(=O)NCc2ccccn2)C1=O | 0.64% (inactive)
10 | CC(=O)c1c(C)[nH]c(C(=O)OCC(=O)Nc2c(C)cccc2C)c1C | 1.59% (inactive)
11 | O=C(Nc1ccc(C(=O)N2CCOCC2)cc1)Nc1cccc(C(F)(F)F)c1 | 0.41% (inactive)
12 | CC(=O)COc1ccc2c(-c3ccccc3)cc(=O)oc2c1 | 63.2% (active)
13 | CC1CCN(S(=O)(=O)c2nnc(NC(=O)COc3ccccc3F)s2)CC1 | 3.72% (inactive)
14 | COc1ccc(S(=O)(=O)N2CCN(CC(=O)N3c4ccccc4CC3C)CC2)cc1OC (stereo not given) | 4.47% (inactive)
15 | c1ccc(-n2nc3ccccc3n2)cc1 | 2.66% (inactive)
16 | CNc1nnc(-c2ccco2)s1 | 4.29% (inactive)
17 | CCCOc1ccc(C(=O)C(CCC(CNCC)C(=O)c2ccc(OCCC)cc2)CNCC)cc1 (stereo not given) | -0.5% (inactive)
18 | Cc1ccc(CN2CCN(Cc3ccc(OCCO)cc3)CC2CCO)o1 (stereo not given) | -0.37% (inactive)
19 | COc1cccc(/C=N/NC(=O)c2[nH]nc3c2CCc2ccccc2-3)c1O | -4.02% (inactive)
20 | CC(C)OC(=O)c1c(NC(=O)c2ccco2)sc2c1CCCC2 | 4.46% (inactive)
21 | Cc1oc2c(F)c(F)c(F)c(F)c2c1S(=O)(=O)Nc1cccc(C(F)(F)F)c1 | -0.99% (inactive)
22 | COc1ccc(C(=O)O/N=C(\N)Cc2ccc(Cl)cc2Cl)cc1OC | 9.9% (inactive)
23 | O=C(OC12CC3CC(CC(C3)C1)C2)c1ccc(NCc2cc(O)ccc2O)cc1 | 8.31% (inactive)
24 | CC(C)CC(=O)N/C(N)=N/c1nc2ccccc2s1 | 5.76% (inactive)
25 | COc1c(Cl)cc(C(=O)Nc2ccc(Cl)cn2)cc1Cl | 9.05% (inactive)
